From PubChem BioAssay
CRFBP-R2 block: blocks CRF-induced signaling of the CRF-BP/CRF-R2 complex; HEK293 CRF-R2/CRF-BP, CRF-induced calcium fluorescence; inhibition, % at 11.8 µM; 350,000 tested, 0.59% active;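 active means inhibition of the ligand-induced calcium signal above about 50% at the single tested concentration, limit read from the data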
CRFBP-R2 agonist: agonists of human CRF-binding protein/CRF-R2 receptor complex; HEK293 CRF-R2/CRF-BP, calcium dye fluorescence (FLIPR); percent of saturating CRF peptide response; 350,000 tested, 0.46% active; activation, % at 13.2 µM;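 active means activation of at least 50%, plus an integration ratio under a set limit after plate pattern correction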;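 further: plate controls were neutral control wells without compound for no effect and CRF at EC100 for full effect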
GRIN3A LBD mod: NR3A (human) ligand-binding domain modulation; NR3A LBD differential scanning fluorimetry, Tm shift; 0% = protein alone, 100% = glycine-bound protein; Tm shift relative to glycine control, % at 25 µM; 340,000 tested, 2.5% active;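 active means melting temperature shift of at least 10% of the positive control shift, at one fixed dose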
MPTP block: blocks calcium-induced mitochondrial swelling. 360,000 tested, 1.4% active. isolated mouse mitochondria, Ca2+ swelling absorbance, 30 min. inhibition, % at 10 µM;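 active means inhibition of 50% or more, scaled per plate between neutral and stimulator controls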;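 further: 0% = DMSO wells given calcium and 100% = 1 mM EGTA wells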
TMEM16A act: activators or potentiators of mouse TMEM16A chloride channel; Q8BHY3; HEK293 TMEM16A/YFP-H148Q/I152L, iodide quench fluorescence; active compounds read low; B-score at 10 µM; 340,000 tested, 0.3% active; AID 623877;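 active means fluorescence-ratio B-score plate-corrected deviation score at least 3 library SD below zero, with starting fluorescence score within 5 deviations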;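 further: channel opened by trigger with iodide after compound preincubation; score built on the fluorescence ratio of max minus min over baseline; more negative score means more quench and so TMEM16A activation or potentiation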
ANO1 block: mouse TMEM16A channel inhibition, primary screen; Q8BHY3; HEK293 TMEM16A/YFP iodide influx fluorescence, ionomycin; normalized B-score (activity score, 25-100; higher = stronger inhibition) at 10 µM; 310,000 tested, 1.2% active; AID 588511;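 active means ratio plate-corrected score three or more library SD toward inhibition, starting fluorescence score within five deviations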;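 further: score derived from kinetic fluorescence span divided by baseline fluorescence per well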
TMEM16A reconf: TMEM16A (mouse) chloride channel inhibition, re-confirmation; shares compounds with ANO1 block; HEK293 TMEM16A/YFP-H148Q, iodide quench fluorescence; ionomycin added to raise cell calcium; inhibition, % at 10 µM; 2,300 tested, 39% active; AID 652189;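 active means mean duplicate percent inhibition, scaled so buffer wells are 0 and the reference blocker 100, over three buffer SD above buffer mean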
HEK293 Ca mobil: alters calcium mobilization in TMEM16A HEK293 cells, counter-screen | shares compounds with ANO1 block | TMEM16A/YFP HEK293, Fluo4 calcium mobilization | 2,300 tested, 2% active | AID 652231 | calcium response (% of ionomycin), % at 10 µM;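 active means duplicate-averaged calcium signal over 20% of the ionomycin maximum, relative to buffer baseline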;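 further: each well's signal is peak minus trough fluorescence divided by its pre-addition baseline; 0% = buffer wells and 100% = ionomycin wells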
Parental YFP cnt: parental YFP-HEK293 iodide quench counter-screen activity | shares compounds with ANO1 block | ionomycin | YFP ratio F(max-min)/F0 at 10 µM | 2,300 tested, under 10 active | AID 652233;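 active means yellow fluorescent protein signal ratio exceeding the buffer control mean by over 5 SD of those controls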;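 further: ratio is mean of duplicate wells from kinetic YFP trace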
ClC-1 inh: blocks the rat ClC-1 voltage-dependent chloride channel | shares compounds with ANO1 block | CHO ClC-1-YFP, iodide influx fluorescence quench; iodide control reads 0, buffer control 100 | ratio percent, % at 10 µM | 2,300 tested, under 10 active | AID 652236;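 active means duplicate-mean ratio percent above the mean of iodide-only control wells, which defines zero, plus 5 of their SD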;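 further: higher percent means stronger block of ClC-1 iodide influx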
* marks the source's active call; other numbers are inactive results; i = inactive; · = not tested or not shown. Most compounds without a hit are left out; they make up all but 5.1% or so of the library.

SMILES	CRFBP-R2 block	CRFBP-R2 agonist	GRIN3A LBD mod	MPTP block	TMEM16A act	ANO1 block	TMEM16A reconf	HEK293 Ca mobil	Parental YFP cnt	ClC-1 inh
COc1ccc(Br)cc1C(=O)Nc1ccc(C(=O)NCC(C)C)cc1	-11	1	-5	-1	i	i	·	·	·	·
O=C(NC1CCN(S(=O)(=O)c2ccc(F)cc2)CC1)c1ccc(F)cc1	-7	-1	1	3	i	i	·	·	·	·
COc1cc(OC)c(OC)cc1/C=C1/Cc2ccccc2C1=O	-23	51*	0	1	i	i	i	28%*	-0.98	-2
COc1ccc(/C=N/N=C2/SCC(=O)N2Cc2ccccc2)cc1	11	-1	2	3	i	i	·	·	·	·
COc1ccc(N=C2C(=O)Nc3ccc(C)c(Br)c32)cc1	1	1	0	2	i	i	·	·	·	·
Cc1ccc(S(=O)(=O)N2CCCCC2)cc1NC(=O)c1cc(F)c(F)c(F)c1F	4	2	-12	-1	i	·	·	·	·	·
Cc1cc(C)cc(NS(=O)(=O)c2ccc3c(c2)C(C)(C)C(=O)N3C)c1	-15	-5	-2	-2	i	i	·	·	·	·
Cc1ccc(SCC(=O)c2cc(C)c(O)c(C)c2)cc1	15	-1	-6	2	i	i	·	·	·	·
COc1ccccc1-c1nnc(SCC(=O)Nc2nc(-c3ccccc3)cs2)n1C	7	-1	1	3	i	100*	18%*	i	-0.8	3
Cc1ccc(S(=O)(=O)N(C)C)cc1NC(=O)C(C)N(C)CCOc1ccc(Cl)cc1 (configuration not stated)	-8	0	-1	1	i	25*	i	i	-1	-12
O=C(CN1C(=O)C2CC=CCC2C1=O)NCc1ccc2c(c1)OCO2 (configuration not stated)	34	-6	0	-4	i	25*	i	i	-0.98	-14
Cc1nnc(SCc2cccc(Oc3ccccc3)c2)n1N	23	-2	0	-3	i	25*	i	i	-1	-20
CCOC(=O)c1sc(N2C(=O)C(O)=C(C(=O)c3ccco3)C2c2cccc(Cl)c2)nc1C (configuration not stated)	·	·	·	0	i	25*	i	i	-0.73	-8
COc1ccc(CC(NC(C)=O)C(=O)NC2CCN(C(=O)Nc3ccccc3C)CC2)cc1OC (configuration not stated)	-20	8	0	-1	i	i	·	·	·	·
Cn1c(=O)n(C)c2cc(/C=N/NC(=O)c3ccc(Cl)cc3)ccc21	-10	-2	-1	1	i	i	·	·	·	·
CCN1C[C@@H]2[C@@H]3C(=O)N(C)C(=O)[C@@H]3[C@](Cc3ccccc3)(C1=O)N2C(=O)c1ccc(F)cc1	1	1	2	-1	i	·	·	·	·	·
Cc1ccc(C2CCN(C(=O)Nc3ccccc3)C2)cc1 (configuration not stated)	13	-1	-2	0	i	i	·	·	·	·
CCN(C(=S)NCc1ccccc1)c1cccc2ccccc12	37	0	0	0	i	25*	i	i	-1.2	-8
CC[C@@H](C(=O)n1nc(C)cc1C)[C@H](NS(=O)(=O)c1ccc(C)cc1)c1ccccc1	4	0	13*	5	i	i	·	·	·	·
C[C@H](O)C(=O)C1=Nc2c(nc(N)[nH]c2=O)NC1	-11	1	-3	0	i	i	37%*	89%*	-0.53	-2
CCOC(=O)C1=C(C)N(C[C@@H]2CC[C@@H](Cc3ccc(-c4ccccc4)cc3)O2)C(=O)NC1c1cccc([N+](=O)[O-])c1 (some centres not stated)	-9	6	2	0	·	·	·	·	·	·
CCN(CC)CCN(C(=O)c1cc2c(ccc3ccccc32)oc1=O)c1nc2cc3c(cc2s1)OCCO3	-12	1	1	2	i	i	·	·	·	·
O=C(CCNC(=O)OCC1c2ccccc2-c2ccccc21)NOCc1ccccc1	1	-3	-2	-2	i	·	·	·	·	·
CCOC(=O)c1ccccc1NC(=O)COC(=O)C1CC(=O)N(CCc2ccccc2)C1 (configuration not stated)	13	0	0	-3	i	i	·	·	·	·
O=C(O)c1ccc(CN(c2ccccn2)S(=O)(=O)c2ccccc2)cc1	4	-4	1	0	i	i	·	·	·	·
SMILES	CRFBP-R2 block	CRFBP-R2 agonist	GRIN3A LBD mod	MPTP block	TMEM16A act	ANO1 block	TMEM16A reconf	HEK293 Ca mobil	Parental YFP cnt	ClC-1 inh
CCOC(=O)C(CCC(=O)O)(CCC(C)C)c1csc(N)n1 (configuration not stated)	-5	0	0	1	i	100*	i	i	-0.97	-14
CS(=O)(=O)N1CCCCC1c1cc(C(=O)Nc2cccc3c2CCCC3)no1 (configuration not stated)	·	·	·	0	·	·	·	·	·	·
O=C(N=c1ccn(-c2nc3ccccc3nc2NS(=O)(=O)c2ccccc2)cc1)c1ccccc1Cl	-18	29	-8	0	i	i	·	·	·	·
CN(C)Cc1cc(O)c(CN(C)C)cc1O	8	6	0	2	i	i	i	i	-0.86	-6
COc1ccccc1-c1nc(C#N)c(N2CCC(Cc3ccccc3)CC2)o1	-1	2	2	2	i	100*	i	i	-1.1	-15
CC(c1ccco1)N(C(=O)CSc1ccc(Br)cc1)c1ccccn1 (configuration not stated)	0	0	0	3	i	100*	18%*	i	-1.2	-14
CCC(C)NC(=O)C1CCC(CNS(=O)(=O)c2ccccc2)CC1 (configuration not stated)	9	0	0	1	i	i	i	i	-0.86	0
